# According to the supplement of paper PMC12645437, “Orthogonal IMiD-Degron Pairs Induce Selective Protein Degradation in Cells” (ACS Chemical Biology, 2025):
# In all, about 8,300 sequences were measured (“log2 fold change of degron read counts, EGFP-low vs EGFP+ sorted cells (limma voom), compound-induced degradation”: median about -1.1, highest 2% from about 3.2 on). The sample holds the highest values, similar sequences and a random draw of the others, so the mix is not that of the screen.
# T1: CRBN, Q96SW2
# T1 chain: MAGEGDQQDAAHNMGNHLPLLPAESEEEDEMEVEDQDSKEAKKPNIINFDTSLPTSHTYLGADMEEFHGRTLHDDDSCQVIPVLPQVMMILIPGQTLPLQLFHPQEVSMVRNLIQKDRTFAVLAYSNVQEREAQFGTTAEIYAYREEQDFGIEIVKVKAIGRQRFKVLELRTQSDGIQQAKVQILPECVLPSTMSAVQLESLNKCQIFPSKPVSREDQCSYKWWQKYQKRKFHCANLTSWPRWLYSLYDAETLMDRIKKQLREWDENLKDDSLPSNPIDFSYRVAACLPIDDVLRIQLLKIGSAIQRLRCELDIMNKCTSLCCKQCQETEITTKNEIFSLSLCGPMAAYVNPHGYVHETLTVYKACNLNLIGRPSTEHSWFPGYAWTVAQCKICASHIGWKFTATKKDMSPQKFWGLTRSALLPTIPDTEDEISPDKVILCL
# Molecular target: T1, CRBN, Q96SW2
# Assay: log2 fold change of degron read counts, EGFP-low vs EGFP+ sorted cells (limma voom), compound-induced degradation; higher = more compound-induced degradation of the degron-EGFP fusion; degrons are variants of IKZF1/3 zinc finger 2; compound dose not given here
# Settings: Jurkat, 18 h
# [1] = compound: compound 19 (5-tert-butyl-thalidomide)
# [2] = compound: compound 22 (5-morpholino-thalidomide)
# [3] = compound: compound 33 (diphenyl IMiD analogue)
# 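Note: pooled lentiviral library of zinc finger degron-EGFP fusions in mCherry-positive Jurkat cells, FACS-sorted after compound exposure, with degron abundance counted by next-generation sequencing.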
Sequence,log2 fold change of degron read counts [1],log2 fold change of degron read counts [2],log2 fold change of degron read counts [3],log2 fold change of degron read counts (compound: thalidomide)
"FNCEVCGATFTQKGNLLRHIKL [46F_47N_49E_50V_52G_53A_54T_55F_67L_, Q9UKT9]",1.35,0.0506,0.168,-0.31
"FMCEVCGATFTQKGNLLRHIKL [46F_47M_49E_50V_52G_53A_54T_55F_67L_, Q9UKT9]",-1.56,-0.319,2.09,0.937
"FKCEVCGATFTQKGNLLRHIKL [46F_47K_49E_50V_52G_53A_54T_55F_67L_, Q9UKT9]",-1.63,-3.47,-2.68,-1.11
"FCCEVCGATFTQKGNLLRHIKL [46F_47C_49E_50V_52G_53A_54T_55F_67L_, Q9UKT9]",1.77,2.12,2.55,2.46
"LLCEICGFNCTQKGNLLRHIKL [46L_47L_49E_50I_52G_53F_54N_55C_67L_, Q9UKT9]",-1.18,-1.96,-1.11,-0.267
"FYCEICGRPFTQKGNLLRHIKL [46F_47Y_49E_50I_52G_53R_54P_55F_67L_, Q9UKT9]",3.04,1.62,1.39,0.0233
"FACNQCGHHFTQKGNLLRHIKL [46F_47A_49N_50Q_52G_53H_54H_55F_67L_, Q9UKT9]",-2.3,-2.72,-2.62,-2.01
"FDCNQCGASFTQKGNLLRHIKL [46F_47D_49N_50Q_52G_53A_54S_55F_67L_, Q9UKT9]",-2.01,-2.73,-2.35,-2.1
"FYCPICGHYFTQKGNLLRHIKL [46F_47Y_49P_50I_52G_53H_54Y_55F_67L_, Q9UKT9]",-0.992,-1.44,-0.727,-1.13
"FWCPICGAFFTQKGNLLRHIKL [46F_47W_49P_50I_52G_53A_54F_55F_67L_, Q9UKT9]",2.39,3,1.83,0.77
"LKCNQCGFQCTQKGNLLRHIKL [46L_47K_49N_50Q_52G_53F_54Q_55C_67L_, Q9UKT9]",-2.34,-2.76,-2.86,-2.48
"FKCDQCGAEFTQKGNLLRHIKL [46F_47K_49D_50Q_52G_53A_54E_55F_67L_, Q9UKT9]",-2.81,-1.6,-3.49,-3
"FFCEVCGATFTQKGNLLRHIKL [46F_47F_49E_50V_52G_53A_54T_55F_67L_, Q9UKT9]",2.72,3.74,1.9,1.47
"FLCEVCGATFTQKGNLLRHIKL [46F_47L_49E_50V_52G_53A_54T_55F_67L_, Q9UKT9]",-1.71,-1.32,0.752,1.34
"FVCEVCGATFTQKGNLLRHIKL [46F_47V_49E_50V_52G_53A_54T_55F_67L_, Q9UKT9]",-0.246,1.36,1.98,2.24
"FLCPICGRGFTQKGNLLRHIKL [46F_47L_49P_50I_52G_53R_54G_55F_67L_, Q9UKT9]",-1.58,-1.94,-0.785,-0.724
"FQCPICGAHFTQKGNLLRHIKL [46F_47Q_49P_50I_52G_53A_54H_55F_67L_, Q9UKT9]",0.0422,1.5,1.32,3.32
"FACPICGAHFTQKGNLLRHIKL [46F_47A_49P_50I_52G_53A_54H_55F_67L_, Q9UKT9]",3.08,1,0.948,0.563
"FVCPICGAHFTQKGNLLRHIKL [46F_47V_49P_50I_52G_53A_54H_55F_67L_, Q9UKT9]",-0.217,2.12,1.37,2.41
"FGCPICGAHFTQKGNLLRHIKL [46F_47G_49P_50I_52G_53A_54H_55F_67L_, Q9UKT9]",2.89,1.31,1.51,0.333
"FYCPICGAHFTQKGNLLRHIKL [46F_47Y_49P_50I_52G_53A_54H_55F_67L_, Q9UKT9]",3.12,3.56,2.1,0.702
"FCCPICGAHFTQKGNLLRHIKL [46F_47C_49P_50I_52G_53A_54H_55F_67L_, Q9UKT9]",1.94,0.949,1.85,1.24
"FSCPICGAHFTQKGNLLRHIKL [46F_47S_49P_50I_52G_53A_54H_55F_67L_, Q9UKT9]",2.35,1.14,1.5,1.13
"FFCPICGAHFTQKGNLLRHIKL [46F_47F_49P_50I_52G_53A_54H_55F_67L_, Q9UKT9]",2.66,2.83,1.81,0.615
"FWCPICGAHFTQKGNLLRHIKL [46F_47W_49P_50I_52G_53A_54H_55F_67L_, Q9UKT9]",2.66,3.51,1.81,0.881
"FECEQCGADFTQKGNLLRHIKL [46F_47E_49E_50Q_52G_53A_54D_55F_67L_, Q9UKT9]",-3.85,-4.35,-2.06,-2.36
"FWCPVCGALFTQKGNLLRHIKL [46F_47W_49P_50V_52G_53A_54L_55F_67L_, Q9UKT9]",1.3,2.3,1.77,0.113
"FYCEICGREFTQKGNLLRHIKL [46F_47Y_49E_50I_52G_53R_54E_55F_67L_, Q9UKT9]",-0.515,-1.07,-0.325,-1.93
